According to PubChem BioAssay AID1159580 (chemical genetic matrix, 2015):
The campaign covered roughly 5,500 compounds. About 2,000 (36%) were called active. About 18% were inconclusive and are not listed. No stated cut-off is given here; in the data, active means normalized growth mostly below about 0.91 (no sharp cut-off); inconclusive means no clear call, values can overlap the other calls; inactive means mostly above about 0.92. Some of the results follow.

Test: chemical genetic growth profiling, strain panel (AID 1159580);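 further: tested at 20 µM; growth read once vehicle control cultures reached saturation at 30 °C; 1 = growth at the plate median or of vehicle wells; lower values mean less growth of the strain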
Settings: S. cerevisiae deletion strains, growth OD

Measured: normalized growth

CC(=O)O[C@H]1CC2CCC3C(CC[C@@]4(C)C3C[C@H]([N+]3(C)CCCCC3)[C@@H]4OC(C)=O)[C@@]2(C)C[C@@H]1[N+]1(C)CCCCC1 (stereo not given in full)
inactive: locus YAL021C, strain ccr4, active compounds read low 1.02 | locus YAL026C, strain drs2, active compounds read low 1.02 | locus YAL030W, strain snc1, active compounds read low 1.02 | locus YBL061C, strain skt5, active compounds read low 1.01 | locus YBR009C, strain hhf1, active compounds read low 1.03 | locus YBR023C, strain chs3, active compounds read low 1.03 | locus YBR171W, strain sec66, active compounds read low 1.04 | locus YBR231C, strain swc5, active compounds read low 1.02 | locus YBR279W, strain paf1, active compounds read low 1.01 | locus YCL011C, strain gbp2, active compounds read low 1.02 | locus YCL016C, strain dcc1, active compounds read low 1.02 | locus YCL061C, strain MRC1, active compounds read low 1.02 | locus YCL069W, strain vba3, active compounds read low 1.01 | locus YCR088W, strain abp1, active compounds read low 1.01 | locus YDL005C, strain med2, active compounds read low 1.02 | locus YDL040C, strain nat1, active compounds read low 1.02 | locus YDR001C, strain nth1, active compounds read low 1.01 | locus YDR069C, strain doa4, active compounds read low 1.02 | locus YDR137W, strain rgp1, active compounds read low 1.04 | locus YDR159W, strain sac3, active compounds read low 1.04 | locus YDR195W, strain ref2 0.978 | locus YDR297W, strain sur2, active compounds read low 1.01 | locus YDR334W, strain swr1, active compounds read low 1.01 | locus YDR335W, strain msn5, active compounds read low 1.02 | locus YDR392W, strain spt3, active compounds read low 0.943 | locus YEL003W, strain gim4, active compounds read low 1.02 | locus YEL037C, strain rad23, active compounds read low 1.02 | locus YEL061C, strain CIN8 (second series), active compounds read low 1.02 | locus YER015W, strain faa2, active compounds read low 1.01 | locus YER016W, strain bim1, active compounds read low 1.02 | locus YER111C, strain swi4, active compounds read low 1.01 | locus YER155C, strain BEM2 (second series), active compounds read low 1.03 | locus YFR010W, strain ubp6, active compounds read low 1.01 | locus YGL167C, strain pmr1, active compounds read low 1.02 | locus YGL173C, strain kem1, active compounds read low 1.03 | locus YGL227W, strain vid30, active compounds read low 1.01 | locus YGL240W, strain doc1, active compounds read low 1.02 | locus YGL253W, strain hxk2, active compounds read low 1.02 | locus YHR013C, strain ard1, active compounds read low 1.01 | locus YHR027C, strain rpn1, active compounds read low 1.01 | locus YHR030C, strain SLT2, active compounds read low 1.04 | locus YHR079C, strain IRE1, active compounds read low 1.03 | locus YHR142W, strain chs7, active compounds read low 1.02 | locus YJL092W, strain hpr5, active compounds read low 1.01 | locus YJL095W, strain BCK1 (second series), active compounds read low 1.02 | locus YJL095W, strain BCK1, active compounds read low 1.02 | locus YJL115W, strain asf1, active compounds read low 1.03 | locus YJL129C, strain trk1, active compounds read low 1.02 | locus YJL154C, strain vps35, active compounds read low 1.01 | locus YJL164C, strain tpk1, active compounds read low 1.01 | locus YJL166W, strain qcr8, active compounds read low 1.02 | locus YJL187C, strain SWE1, active compounds read low 1.02 | locus YJR066W, strain TOR1, active compounds read low 0.979 | locus YKL160W, strain elf1, active compounds read low 1.02 | locus YKR026C, strain gcn3, active compounds read low 1 | locus YKR091W, strain srl3, active compounds read low 1.02 | locus YLL001W, strain dnm1, active compounds read low 1.02 | locus YLL026W, active compounds read low 1.03 | locus YLL041C, strain sdh2, active compounds read low 1.02 | locus YLR027C, strain aat2, active compounds read low 1.02 | locus YLR113W, strain HOG1, active compounds read low 0.988 | locus YLR221C, strain rsa3, active compounds read low 1.01 | locus YLR258W, strain gsy2, active compounds read low 1.02 | locus YLR262C, strain YPT6 (second series), active compounds read low 1.04 | locus YLR320W, strain mms22, active compounds read low 1.01 | locus YLR342W, strain FKS1, active compounds read low 1.03 | locus YLR357W, strain rsc2, active compounds read low 0.991 | locus YLR370C, strain arc18, active compounds read low 1.03 | locus YLR384C, strain iki3, active compounds read low 1.01 | locus YML120C, strain ndi1, active compounds read low 1.01 | locus YMR058W, strain fet3, active compounds read low 1.02 | locus YMR125W, strain sto1, active compounds read low 1.02 | locus YMR129W, active compounds read low 1.02 | locus YMR205C, strain PFK2, active compounds read low 1.02 | locus YMR231W, strain pep5, active compounds read low 1.01 | locus YNL071W, strain lat1, active compounds read low 1.01 | locus YNL183C, strain NPR1, active compounds read low 0.974 | locus YNL209W, strain ssb2, active compounds read low 1.01 | locus YNL248C, strain rpa49, active compounds read low 0.988 | locus YNL322C, strain KRE1 (second series), active compounds read low 1.02 | locus YNR049C, strain mso1, active compounds read low 1.01 | locus YOR001W, strain rrp6, active compounds read low 1.03 | locus YOR070C, strain gyp1, active compounds read low 1.02 | locus YOR080W, strain dia2, active compounds read low 1.03 | locus YOR083W, strain WHI5, active compounds read low 1.02 | locus YOR106W, strain vam3, active compounds read low 1.02 | locus YOR231W, strain MKK1, active compounds read low 1.03 | locus YOR265W, strain rbl2, active compounds read low 1.02 | locus YOR270C, strain vph1, active compounds read low 1.05 | locus YOR290C, strain snf2, active compounds read low 1.02 | locus YPL051W, strain arl3, active compounds read low 1.02 | locus YPL078C, strain atp4, active compounds read low 1.01 | locus YPL106C, strain sse1, active compounds read low 1 | locus YPL240C, strain hsp82, active compounds read low 1.02 | locus YPL256C, strain CLN2, active compounds read low 1.04
